Here are results for two molecules from article PMC11062922 (Nature Chemical Biology, 2023).

Common to all, as to parameters: species or system human, MV4-11 + K-562 + COLO205 + SK-N-BE2 + OVCAR-8
In one test the test system is ADRBK1. The conditions noted are these: read-out: apparent Kd, n = 1.
The test system of another test is AURKA. The conditions noted are these: read-out: apparent Kd; compound concentrations:100 nM and 1000 nM (sheet 'Samples'); n = 1.
A further test relates to CDC42BPA. The conditions noted are these: read-out: apparent Kd, n = 1.
The test system of another test is CDC42BPB. The conditions noted are these: read-out: apparent Kd, n = 1.
For another test, the system named is CDC42BPG. The conditions noted are these: read-out: apparent Kd, n = 1.
Another test relates to CDK6. The conditions noted are these: read-out: apparent Kd; compound concentrations:100 nM and 1000 nM (sheet 'Samples'); n = 1.
The next test relates to CDKL5. The conditions noted are these: read-out: apparent Kd; compound concentrations:100 nM and 1000 nM (sheet 'Samples'); n = 1.
Another test concerns CHEK1. The conditions noted are these: read-out: apparent Kd; compound concentrations:100 nM and 1000 nM (sheet 'Samples'); n = 1.
The subject of the next test is CSNK1G1. The conditions noted are these: read-out: apparent Kd; compound concentrations:100 nM and 1000 nM (sheet 'Samples'); n = 1.
The next test concerns FN3KRP. The conditions noted are these: read-out: apparent Kd; compound concentrations:100 nM and 1000 nM (sheet 'Samples'); n = 1.
For the next test, the system named is MTHFD1. The conditions noted are these: read-out: apparent Kd; compound concentrations:100 nM and 1000 nM (sheet 'Samples'); n = 1.
Another test concerns NUAK1. The conditions noted are these: read-out: apparent Kd; compound concentrations:100 nM and 1000 nM (sheet 'Samples'); n = 1.
Another test deals with NUAK2. The conditions noted are these: read-out: apparent Kd; compound concentrations:100 nM and 1000 nM (sheet 'Samples'); n = 1.
For a further test, the system named is PDXK. The conditions noted are these: read-out: apparent Kd; compound concentrations:100 nM and 1000 nM (sheet 'Samples'); n = 1.
In a further test the test system is PKN1. The conditions noted are these: read-out: apparent Kd, n = 1.
A further test has as its system PKN2. The conditions noted are these: read-out: apparent Kd; compound concentrations:100 nM and 1000 nM (sheet 'Samples'); n = 1.
In a further test the test system is PRKAA1. The conditions noted are these: read-out: apparent Kd; compound concentrations:100 nM and 1000 nM (sheet 'Samples'); n = 1.
For another test, the system named is PRKACA. The conditions noted are these: read-out: apparent Kd, compound concentrations: 100 nM and 1000 nM (sheet 'Samples'), n = 1.
In a further test the test system is PRKACB. The conditions noted are these: read-out: apparent Kd, n = 1.
For the next test, the system named is PRKAG1. The conditions noted are these: read-out: apparent Kd; compound concentrations:100 nM and 1000 nM (sheet 'Samples'); n = 1.
The next test deals with PRKAG2. The conditions noted are these: read-out: apparent Kd; compound concentrations:100 nM and 1000 nM (sheet 'Samples'); n = 1.
In another test the test system is PRKCA. The conditions noted are these: read-out: apparent Kd; compound concentrations:100 nM and 1000 nM (sheet 'Samples'); n = 1.
For the next test, the system named is PRKCB. The conditions noted are these: read-out: apparent Kd; compound concentrations:100 nM and 1000 nM (sheet 'Samples'); n = 1.
A further test has as its system PRKCD. The conditions noted are these: read-out: apparent Kd; compound concentrations:100 nM and 1000 nM (sheet 'Samples'); n = 1.
A further test has as its system PRKCQ. The conditions noted are these: read-out: apparent Kd; compound concentrations:100 nM and 1000 nM (sheet 'Samples'); n = 1.
Another test concerns PRKG1. The conditions noted are these: read-out: apparent Kd, n = 1.
The next test deals with PRKX;PRKY. The conditions noted are these: read-out: apparent Kd, n = 1.
The next test has as its system ROCK1. The conditions noted are these: read-out: apparent Kd, n = 1.
Another test has as its system ROCK2. The conditions noted are these: read-out: apparent Kd, n = 1.
Another test has as its system RPS6KA5. The conditions noted are these: read-out: apparent Kd, n = 1.
A further test has as its system RPS6KB1. The conditions noted are these: read-out: apparent Kd, n = 1.
For another test, the system named is AURKB. The conditions noted are these: read-out: apparent Kd; compound concentrations: 100 nM and 1000 nM (sheet 'Samples'), CATDS: 4.53976270719329E-2; n = 1.
The subject of another test is MELK. The conditions noted are these: read-out: apparent Kd; compound concentrations: 100 nM and 1000 nM (sheet 'Samples'), CATDS: 4.0337872556692203E-2; n = 1.
The mark [1] stands for this setting: compound concentrations:100 nM and 1000 nM (sheet 'Samples').

Like-named read-outs stand apart in the source and are kept apart here.

For `COc1ccc(O)c(C(=O)c2ccc(C(=O)O[C@@H]3CCCNC[C@H]3NC(=O)c3ccncc3)cc2)c1F.Cl` [RO0480500-002], the potency estimated from few doses in the test with ADRBK1 (setting [1]) is 119 nM; in the test on AURKA, 693 nM; in the test with CDC42BPA (setting [1]) it was 413 nM; with CDC42BPB (setting [1]), 51.3 nM; in the test with CDC42BPG (setting [1]), 630 nM; in the test with CDK6 it was 2090 nM. For the same molecule, the potency estimated from few doses in the test with CDKL5 is 237 nM; in the test on CHEK1, 26.5 nM; with CSNK1G1, 2260 nM; in the test on FN3KRP it was 764 nM; in the test with MTHFD1, 1020 nM; in the test with NUAK1, 16.5 nM. Further, the potency estimated from few doses in the test on NUAK2 was 150 nM; with PDXK, 1410 nM; in the test on PKN1 (setting [1]), 116 nM; in the test on PKN2, 241 nM; in the test on PRKAA1 it was 485 nM; with PRKACA (CATDS: 9.7859849759824202E-2) it was 12.8 nM. Moreover, the potency estimated from few doses was 21.1 nM with PRKACB (setting [1]); 1510 nM with PRKAG1; 75 nM in the test on PRKAG2; 227 nM in the test with PRKCA; 506 nM with PRKCB; 25.7 nM in the test on PRKCD. The potency estimated from few doses in the test with PRKCQ is 769 nM; in the test on PRKG1 (setting [1]), 4.47 nM; in the test with PRKX;PRKY (setting [1]), 40.2 nM; in the test with ROCK1 (setting [1]), 19.2 nM; in the test with ROCK2 (setting [1]) it was 19.1 nM; with RPS6KA5 (setting [1]), 75 nM. For the same molecule, the potency estimated from few doses with RPS6KB1 (setting [1]) is 38.6 nM.

For `CCNCC(Cc1ccccc1)NC(=O)c1cc(Br)c(-c2ccnc3[nH]ccc23)s1.CCNCC(Cc1ccccc1)NC(=O)c1cc(Br)c(-c2ccnc3[nH]ccc23)s1.Cl.Cl` (stereo not shown) [GSK1383280A], the potency estimated from few doses with ADRBK1 (compound concentrations: 100 nM and 1000 nM (sheet 'Samples'), CATDS: 4.4620595418211097E-2) was 971 nM; in the test on AURKB, 888 nM; in the test on CDC42BPA (compound concentrations: 100 nM and 1000 nM (sheet 'Samples'), CATDS: 4.6703340399090902E-2) it was 771 nM; with CDC42BPB (compound concentrations: 100 nM and 1000 nM (sheet 'Samples'), CATDS: 8.1718607262500007E-2) it was 103 nM; with CDC42BPG (compound concentrations: 100 nM and 1000 nM (sheet 'Samples'), CATDS: 0.122976821527932) it was 38.1 nM; with MELK, 1780 nM. The potency estimated from few doses with PKN1 (compound concentrations: 100 nM and 1000 nM (sheet 'Samples'), CATDS: 5.5828153237378199E-2) is 359 nM; in the test on PRKACA (CATDS: 0.15364930572584601), 24.4 nM; with PRKACB (compound concentrations: 100 nM and 1000 nM (sheet 'Samples'), CATDS: 8.6308392593060404E-2) it was 88.6 nM; with PRKG1 (compound concentrations: 100 nM and 1000 nM (sheet 'Samples'), CATDS: 0.45709294819491503), 4.21 nM; in the test with PRKX;PRKY (compound concentrations: 100 nM and 1000 nM (sheet 'Samples'), CATDS: 6.11631694313804E-2), 256 nM; in the test on ROCK1 (compound concentrations: 100 nM and 1000 nM (sheet 'Samples'), CATDS: 0.130780563846252) it was 33.5 nM. The potency estimated from few doses in the test on ROCK2 (compound concentrations: 100 nM and 1000 nM (sheet 'Samples'), CATDS: 0.120469396164387) is 39.8 nM; with RPS6KA5 (compound concentrations: 100 nM and 1000 nM (sheet 'Samples'), CATDS: 4.3322192000587102E-2) it was 1140 nM; in the test with RPS6KB1 (compound concentrations: 100 nM and 1000 nM (sheet 'Samples'), CATDS: 4.8981649950923703E-2) it was 617 nM.
